In PubChem BioAssay (EPA / NIEHS):
Calls of active or inactive are those of the source. How the source made its calls: active means hit-call score of the fitted dose curve at least 0.9, where 1 is the maximum; inactive means score below 0.9.

What was measured:
[1] = read-out: Human Leukocyte Antigen - DR isotype (HLADR), HLA-DRA (gene 3122); assay: BSK_BE3C_HLADR: BioMAP Diversity Plus: BE3C Assay for Human Leukocyte Antigen - DR isotype (HLADR) Biomarker Activity (AID 2283032); details: primary human bronchial epithelial cells; actives raise or lower the signal
Outline: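 Primary human bronchial epithelial cells (BE3C); 24 h chemical exposure; HLA-DR by ELISA; bidirectional curve fit vs DMSO baseline.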

[2] = read-out: Vascular cell adhesion molecule 1 (VCAM1), VCAM1 (gene 7412); assay: BSK_4H_VCAM1: BioMAP Diversity Plus: 4H Assay for Vascular cell adhesion molecule 1 (VCAM1) Biomarker Activity (AID 2283033); details: primary human endothelial cells (HUVEC); actives raise or lower the signal;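 on outcome: cell-surface VCAM-1 protein measured by ELISA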
Outline: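 HUVEC, 24 h post-dose; VCAM-1 by ELISA. Bidirectional curve fit vs DMSO baseline. Parallel SRB total-protein stain (0.1% SRB after 10% TCA fixation, 560 nm) for cytotoxicity.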

[3] = read-out: Interferon-gamma inducible Protein 10 (IP10), CXCL10 (gene 3627); assay: BSK_BE3C_IP10: BioMAP Diversity Plus: BE3C Assay for Interferon-gamma inducible Protein 10 (IP10) Biomarker Activity (AID 2283034); details: primary human bronchial epithelial cells; actives raise or lower the signal
Outline: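 ELISA readout of IP-10 in BE3C system: primary human bronchial epithelial cells, 24 h post-dosing; bidirectional curve fit vs DMSO baseline.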

[4] = read-out: Monokine induced gamma interferon (MIG), CXCL9 (gene 4283); assay: BSK_BE3C_MIG: BioMAP Diversity Plus: BE3C Assay for Monokine induced gamma interferon (MIG) Biomarker Activity (AID 2283035); details: primary human bronchial epithelial cells; actives raise or lower the signal;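 on outcome: MIG protein measured by ELISA in BE3C cultures after 24 h of dosing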
Outline: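 ELISA quantified MIG after 24 h exposure of primary bronchial epithelial cultures, analysed in both directions relative to DMSO. Cytotoxicity tracked in parallel cultures by sulforhodamine B staining.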

[5] = read-out: Transforming growth factor beta 1 (TGFb1), TGFB1 (gene 7040); assay: BSK_BE3C_TGFb1: BioMAP Diversity Plus: BE3C Assay for Transforming growth factor beta 1 (TGFb1) Biomarker Activity (AID 2283036;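 on outcome: TGF-b1 protein level measured by ELISA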); details: primary human bronchial epithelial cells; actives raise or lower the signal
Outline: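 Read-out: ELISA for TGF-b1 in primary human bronchial epithelial cultures, 24 h post-dose. Bidirectional curve fitting vs DMSO control; gain or loss of signal both scored.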

[6] = read-out: Plasminogen activator inhibitor-1 (PAI1), SERPINE1 (gene 5054); assay: BSK_BE3C_PAI1: BioMAP Diversity Plus: BE3C Assay for Plasminogen activator inhibitor-1 (PAI1) Biomarker Activity (AID 2283037); details: primary human bronchial epithelial cells; actives raise or lower the signal
Outline: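 ELISA read-out of PAI-1 from human bronchial epithelial primary cells, 24 h post-dosing; bidirectional curve fit vs DMSO baseline, gain or loss of signal scored.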

[7] = read-out: urokinase plasminogen activator (uPA), PLAU (gene 5328); assay: BSK_BE3C_uPA: BioMAP Diversity Plus: BE3C Assay for urokinase plasminogen activator (uPA) Biomarker Activity (AID 2283038); details: primary human bronchial epithelial cells; actives raise or lower the signal;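 on outcome: uPA protein level quantified by ELISA in cell cultures; uPA read one day after compound addition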
Outline: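 Measured by ELISA: uPA from human primary bronchial epithelial cells 24 h after chemical treatment. Values derive from bidirectional curve fitting with DMSO serving as negative control. Total protein by SRB staining in parallel wells flagged overt cytotoxicity.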

[8] = read-out: Urokinase-type plasminogen activator receptor (uPAR), PLAUR (gene 5329); assay: BSK_BE3C_uPAR: BioMAP Diversity Plus: BE3C Assay for Urokinase-type plasminogen activator receptor (uPAR) Biomarker Activity (AID 2283039); details: primary human bronchial epithelial cells; actives raise or lower the signal;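 on outcome: uPAR protein level measured by ELISA on the cells; cells exposed to compound for one day before measurement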
Outline: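 ELISA readout of uPAR on human lung primary bronchial epithelial cells, 24 h post-dosing. Bidirectional curve fit relative to DMSO vehicle baseline; gain or loss of signal both scored.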

[9] = read-out: Interleukin-6 (IL6), IL6 (gene 3569); assay: BSK_CASM3C_IL6: BioMAP Diversity Plus: CASM3C Assay for Interleukin-6 (IL6) Biomarker Activity for (AID 2283040); details: primary human coronary artery smooth muscle cells; actives raise or lower the signal
[10] = read-out: Vascular endothelial growth factor receptor 2 (Homo sapiens) (UniProt P35968); assay: BSK_4H_VEGFRII: BioMAP Diversity Plus: 4H Assay for Vascular endothelial growth factor receptor 2 (VEGFR2) Biomarker Activity (AID 2283031); details: primary human endothelial cells (HUVEC); actives raise or lower the signal;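 on AC50: cell-surface VEGFR2 protein level quantified by ELISA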
Outline: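 VEGFRII levels on human vascular endothelial primary cells were determined by ELISA at 24 hours post-dosing, with gain- or loss-of-signal fitted against DMSO controls.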

## CCN(CC)C(=O)c1cc(S(=O)(=O)Cc2ccccc2)c(N2CCC(c3ccccc3)CC2)cc1N(CC)CCN(C)C
[1]
  AC50: 8.48 µM (active)
[2]
  AC50: 18.3 µM (active)
[3]
  AC50: 10.9 µM (active)
[4]
  AC50: 12.6 µM (active)
[5]
  AC50: 9.99 µM (active)
[6]
  AC50: 7.91 µM (active)
[7]
  AC50: 10.3 µM (active)
[8]
  AC50: 10.4 µM (active)
[9]
  AC50: 0.7 µM (active)

## CCCCCCCCCCCC[N+](C)(C)C
[10]
  outcome: inactive
[1]
  AC50: 28.3 µM (active)
[2]
  AC50: 26.8 µM (active)
[4]
  AC50: 33.1 µM (active)
[6]
  AC50: 21.9 µM (active)
[7]
  AC50: 31.6 µM (active)
[8]
  AC50: 33.9 µM (active)
[9]
  outcome: inactive

## Cc1occc1C(=O)Nc1ccc(C(=O)N2CCC(F)(F)/C(=C\C(=O)N3CCC(N4CCCCC4)CC3)c3ccccc32)cc1
[10]
  outcome: inactive
[1]
  outcome: inactive
[2]
  AC50: 9.44 µM (active)
[4]
  outcome: inactive
[6]
  outcome: inactive
[7]
  outcome: inactive
[8]
  outcome: inactive
[9]
  outcome: inactive

## Clc1cc(Cl)c2c(c1)N=C1CCCCCN1C2
[10]
  outcome: inactive
[1]
  outcome: inactive
[2]
  outcome: inactive
[3]
  outcome: inactive
[4]
  outcome: inactive
[5]
  outcome: inactive
[6]
  outcome: inactive
[8]
  outcome: inactive
[9]
  outcome: inactive

## C[C@]12CC[C@@H]3c4ccc(O)cc4CC[C@H]3[C@@H]1CCC2=O
[10]
  outcome: inactive
[1]
  outcome: inactive
[2]
  outcome: inactive
[3]
  outcome: inactive
[4]
  outcome: inactive
[5]
  outcome: inactive
[6]
  outcome: inactive
[8]
  outcome: inactive
[9]
  outcome: inactive

## CC(C)(C)c1cc(/C=C2\SC(N)=NC2=O)cc(C(C)(C)C)c1O
[10]
  AC50: 27.4 µM (active)
[1]
  AC50: 7.46 µM (active)
[2]
  AC50: 26.4 µM (active)
[4]
  outcome: inactive
[5]
  outcome: inactive
[6]
  outcome: inactive
[8]
  outcome: inactive
[9]
  AC50: 36.2 µM (active)

## Cc1cccc2ccccc12
[10]
  outcome: inactive
[1]
  outcome: inactive
[2]
  outcome: inactive
[4]
  outcome: inactive
[5]
  outcome: inactive
[6]
  outcome: inactive
[7]
  outcome: inactive
[8]
  outcome: inactive
[9]
  outcome: inactive

## Cc1ccc(C(C)C)cc1
[10]
  outcome: inactive
[1]
  outcome: inactive
[2]
  outcome: inactive
[3]
  outcome: inactive
[4]
  outcome: inactive
[5]
  outcome: inactive
[6]
  outcome: inactive
[7]
  outcome: inactive
[8]
  outcome: inactive
[9]
  outcome: inactive

## CCCCCCCCOC(=O)c1cc(O)c(O)c(O)c1
[10]
  outcome: inactive
[1]
  AC50: 22 µM (active)
[2]
  AC50: 6.26 µM (active)
[4]
  AC50: 34 µM (active)
[5]
  AC50: 27.2 µM (active)
[6]
  AC50: 32.8 µM (active)
[7]
  AC50: 37.7 µM (active)
[8]
  AC50: 36.5 µM (active)
[9]
  AC50: 3.97 µM (active)

## CCCCCCCCCCCO
[10]
  outcome: inactive
[1]
  outcome: inactive
[2]
  AC50: 20 µM (active)
[3]
  outcome: inactive
[4]
  outcome: inactive
[5]
  outcome: inactive
[6]
  outcome: inactive
[8]
  outcome: inactive
[9]
  outcome: inactive

## CN1C(=O)N(c2ccccc2Br)Cc2cnc(Nc3ccc4c(c3)OCC(CO)O4)nc21 (stereo not given)
[10]
  outcome: inactive
[1]
  AC50: 28.5 µM (active)
[2]
  AC50: 15.2 µM (active)
[4]
  AC50: 34.7 µM (active)
[5]
  AC50: 20 µM (active)
[6]
  AC50: 1.63 µM (active)
[8]
  AC50: 1.23 µM (active)
[9]
  AC50: 20 µM (active)

## Cc1oc2c(NC(=O)c3c(Cl)cccc3Cl)cccc2c1C(C)(C)O
[10]
  outcome: inactive
[1]
  AC50: 18.1 µM (active)
[2]
  outcome: inactive
[3]
  outcome: inactive
[4]
  outcome: inactive
[5]
  outcome: inactive
[6]
  outcome: inactive
[7]
  outcome: inactive
[8]
  outcome: inactive
[9]
  AC50: 33.2 µM (active)

## CCO[Si](CCCNC(N)=O)(OCC)OCC
[10]
  outcome: inactive
[1]
  outcome: inactive
[2]
  outcome: inactive
[3]
  outcome: inactive
[4]
  outcome: inactive
[5]
  outcome: inactive
[6]
  outcome: inactive
[8]
  outcome: inactive
[9]
  outcome: inactive

## OC12N=C(c3ccccc3)SC1Cc1cc(Cl)ccc12 (stereo not given)
[1]
  outcome: inactive
[2]
  AC50: 20 µM (active)
[3]
  outcome: inactive
[4]
  outcome: inactive
[5]
  outcome: inactive
[6]
  outcome: inactive
[7]
  outcome: inactive
[8]
  outcome: inactive
[9]
  outcome: inactive

## NC(=O)c1nc(-c2cccc(-c3cc(F)ccc3OCC(F)(F)C(F)(F)F)c2)n[nH]1
[10]
  outcome: inactive
[2]
  AC50: 38.2 µM (active)
[3]
  AC50: 35.9 µM (active)
[4]
  AC50: 37.5 µM (active)
[5]
  AC50: 33 µM (active)
[6]
  AC50: 35.1 µM (active)
[7]
  AC50: 37.7 µM (active)
[8]
  AC50: 35.3 µM (active)
[9]
  outcome: inactive

## CCCOC(=O)c1cc(O)c(O)c(O)c1
[10]
  outcome: inactive
[1]
  outcome: inactive
[2]
  AC50: 2.01 µM (active)
[3]
  outcome: inactive
[4]
  outcome: inactive
[5]
  outcome: inactive
[6]
  outcome: inactive
[8]
  outcome: inactive
[9]
  outcome: inactive

## NCc1cccc(C2CCN(C(=O)c3ccc(C#Cc4ccccc4F)o3)CC2)c1
[10]
  outcome: inactive
[1]
  AC50: 6.79 µM (active)
[2]
  AC50: 26.2 µM (active)
[3]
  AC50: 12.4 µM (active)
[4]
  AC50: 13.7 µM (active)
[5]
  AC50: 13.1 µM (active)
[6]
  AC50: 13.8 µM (active)
[8]
  AC50: 11.8 µM (active)
[9]
  AC50: 33.9 µM (active)

## CN(C)c1ccc(C(=C2C=CC(=[N+](C)C)C=C2)c2ccc(N(C)C)cc2)cc1
[10]
  AC50: 0.148 µM (active)
[1]
  AC50: 1.28 µM (active)
[2]
  AC50: 5.55 µM (active)
[3]
  AC50: 5.52 µM (active)
[4]
  AC50: 6.32 µM (active)
[5]
  AC50: 0.73 µM (active)
[6]
  AC50: 0.228 µM (active)
[8]
  AC50: 5.52 µM (active)
[9]
  AC50: 6.61 µM (active)
